# Reference: PubChem BioAssay
# “And” between values parts separate entries of the source, which are not always exact repeats. Identical values can stand only once. The source made the active and inactive calls. Rule as the data show it, unless noted: active = inhibition above about 80%; inactive = the rest.
# What was measured:
# [1] = viability loss with induced miR-34 in A549 – imaging, A549 dox-inducible miR-34, nuclei and caspase counts, primary screen (AID 1347080;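 active = compounds whose cell count with miR-34 switched on is under 0.7 times the count with it off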); details: A549 miR-34 inducible, Hoechst nuclei count, 48 h
# [2] = MELAS cybrid and Rieske KO viability enhancers – cell-based, MELAS cybrids, Rieske KO mouse fibroblasts, CellTiter-Glo, primary screen (AID 1508586;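 active = mean z-score across replicates of 1.96 or higher in either the MELAS or the Rieske mutant cell line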;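 also: z relative to plate mean and SD of compound and empty wells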); details: low glucose
# [3] = compounds altering viability of human ES cells (AID 493140; call rule not given here;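 also: cells exposed to compounds for four days before counting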); details: human embryonic stem cell survival screen; stronger effect = higher value
# [4] = P. berghei load reduction in hepatocytes – cell-based, HepG2, luciferase luminescence, HepG2 viability, primary screen (AID 624349; in the data active = parasite load remaining mostly below about 12%, no sharp cut-off; inactive = mostly above about 10%;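 also: 100% = mean of DMSO negative control wells on the same plate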); details: P. berghei liver stage in HepG2, luciferase luminescence, concentration not given here; parasite load remaining: stronger effect = lower value; viability: measured here: HepG2 viability without parasites
# [5] = growth inhibition, single agent or in combination, cell-based, chromothripsis tumors, cisplatin or BGB combos (AID 1671449); details: LFS_MB_P medulloblastoma cells;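 also: cells exposed for 96 hours; 0% = vehicle DMSO and 100% = killing by high DMSO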
# [6] = growth inhibition, single agent and combos, cell-based, chromothripsis tumors, cisplatin or BGB combos (AID 1671450); details: HDN33 neuroblastoma cells, stronger effect = higher value;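 also: cells exposed to compound for four days; 0% = vehicle DMSO and 100% = cell killing by high DMSO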
# [7] = growth inhibition, single agents and combos, ICB984, cell-based, cisplatin or BGB combos, synergistic combos for chromothripsis tumors (AID 1671451; call rule not given here;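 also: cells exposed for 96 hours before readout; 0% = vehicle DMSO and 100% = killing by high DMSO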); details: ICB984 medulloblastoma cells, drug combinations, stronger effect = higher value
# [8] = growth inhibition, single agents and combos, LFS_MB_1R, cell-based, cisplatin or BGB combos, synergistic combos for chromothripsis tumors (AID 1671452); details: LFS_MB_1R medulloblastoma cells, stronger effect = higher value;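 also: cells exposed for 96 hours before readout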
# [9] = growth inhibition, single agents and combos, HTB85, cell-based, BGB or cisplatin IC20 combos, synergistic combos for chromothripsis tumors (AID 1671453); details: HTB85 osteosarcoma cells, drug combinations, stronger effect = higher value;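 also: cells exposed for 96 hours before readout; 0% = vehicle DMSO and 100% = high DMSO killing control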
# [10] = growth inhibition, single agents and combos, CRL2098, cell-based, BGB or cisplatin IC20 combos, synergistic combos for chromothripsis tumors (AID 1671454); details: CRL2098 osteosarcoma cells, drug combinations, stronger effect = higher value;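 also: cells exposed for 96 h before readout; 0% = vehicle DMSO and 100% = killing by high DMSO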
# [11] = growth inhibition, single agents and combos, HD-MB03, cell-based, BGB or cisplatin IC20 combos, synergistic combos for chromothripsis tumors (AID 1671455; in the data active = inhibition above about 83%;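 also: 0% = vehicle DMSO and 100% = high DMSO as cytotoxic control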); details: HD-MB03 medulloblastoma cells, stronger effect = higher value
# [12] = growth inhibition, single agents and combos, UWB1.289, cell-based, BGB or cisplatin combos, synergistic combos for chromothripsis tumors (AID 1671456); details: UWB1.289 ovarian carcinoma cells, stronger effect = higher value;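 also: cells exposed to compound for four days; 0% = vehicle DMSO and 100% = killing by high DMSO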
# [13] = growth inhibition, single agents and combos, LFS_MB_2R, cell-based, cisplatin combos, synergistic combos for chromothripsis tumors (AID 1671457); details: LFS_MB_2R medulloblastoma cells, stronger effect = higher value;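 also: cells exposed to compound for four days before readout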
# [14] = growth inhibition, MDA-MB-436, cell-based, BGB or cisplatin combos, synergistic combos for chromothripsis tumors (AID 1671458; call rule not given here;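 also: cells exposed for 96 hours; 0% = vehicle DMSO and 100% = killing by high DMSO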); details: MDA-MB-436 breast carcinoma growth inhibition, drug combinations, stronger effect = higher value
# [15] = UWB1.289_BRCA1 ovarian cancer growth, cell-based, BGB or cisplatin combinations (AID 1671459); details: UWB1.289 BRCA1 ovarian carcinoma, drug combinations, stronger effect = higher value
# [16] = drug combination toxicity in non-malignant astrocytes – cell-based, BGB or cisplatin IC20 combos, cytotoxicity control for chromothriptic childhood tumor combination screen (AID 1671460); details: Human astrocytes, viability inhibition, drug combinations, at 0.5 µM, stronger effect = higher value;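 also: cells exposed to compounds for 96 hours before viability readout; 0% = vehicle and 100% = killing control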
# [17] = BT084 cell growth, single and combined drugs, ICGC_MB145, cisplatin and BGB IC40 combos (AID 1671461); details: BT084 medulloblastoma cells, drug combinations, at 0.5 µM, stronger effect = higher value;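 also: cells exposed to drugs for 96 hours; 0% = vehicle DMSO and 100% = high DMSO full killing control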
# [18] = stronger effect = lower value, cell number ratio, induced over uninduced
# [19] = measured here: relative caspase fold change +Dox/-Dox
# [20] = measured here: total cells with miR-34 induction, stronger effect = lower value
# [21] = measured here: total cells without miR-34 induction
# [22] = MELAS cybrid survival, CellTiter-Glo 48 h, stronger effect = higher value
# [23] = Rieske KO mouse fibroblast survival, CellTiter-Glo 72 h
# [24] = measured here: combination with BGB IC40, at 0.05 µM
# [25] = measured here: combination with cisplatin, at 0.5 µM
# [26] = measured here: combination with cisplatin, at 5 µM
smiles,measurement,setting,value
O=C1OC(C(O)CO)C(O)=C1O (stereo not drawn),fold change,[1]; [18],1.03 (inactive)
same,fold change,[1]; [19],1.05
same,cell count,[1]; [20],8100
same,cell count,[1]; [21],7850
same,z-score,[2]; [22],0.0982 (inactive)
same,z-score,[2]; [23],-0.298
O=C(O)C=Cc1ccc(O)c(O)c1,survival,[3],7.75 (inactive)
same,parasite load remaining,[4],59.8% (inactive)
same,viability,[4],95.6%
same,fold change,[1]; [18],0.886 (inactive) and 0.85 (inactive)
same,fold change,[1]; [19],1.16 and 0.929
same,cell count,[1]; [20],9150 and 8100
same,cell count,[1]; [21],10300 and 9530
same,z-score,[2]; [22],-0.35 (inactive)
same,z-score,[2]; [23],0.227
Nc1nc(=S)c2ncn([C@@H]3O[C@H](CO)[C@@H](O)[C@H]3O)c2[nH]1,survival,[3],1.25 (inactive)
same,parasite load remaining,[4],64.1% (inactive) and 72.9% (inactive)
same,viability,[4],36.6% and 69.4%
same,fold change,[1]; [18],1.04 (inactive)
same,fold change,[1]; [19],1.52
same,cell count,[1]; [20],2980
same,cell count,[1]; [21],2870
same,z-score,[2]; [22],3.35 (active)
same,z-score,[2]; [23],-0.524
CNc1ncnc2c1ncn2[C@@H]1O[C@H](CO)[C@@H](O)[C@H]1O,survival,[3],5.42 (inactive)
same,parasite load remaining,[4],23.9% (inactive) and 70.7% (inactive)
same,viability,[4],132% and 78.2%
same,fold change,[1]; [18],0.829 (inactive)
same,fold change,[1]; [19],1.48
same,cell count,[1]; [20],7800
same,cell count,[1]; [21],9420
same,z-score,[2]; [22],0.118 (inactive)
same,z-score,[2]; [23],-0.237
CCCCN(Cc1ccc(C(=O)NO)cc1)C(=O)Nc1ccccc1,fold change,[1]; [18],0.983 (inactive)
same,fold change,[1]; [19],0.418
same,cell count,[1]; [20],4530
same,cell count,[1]; [21],4600
same,z-score,[2]; [22],-0.565 (inactive)
same,z-score,[2]; [23],1.2
same,inhibition,"[5]; at 0.5 µM, stronger effect = higher value",-20% (inactive) and -3.97% (inactive)
same,inhibition,"[5]; measured here: combination with BGB IC20, at 0.005 µM",-3.67% and 7.55%
same,inhibition,"[5]; measured here: combination with BGB IC40, at 0.005 µM",4.04% and -3.84%
same,inhibition,[5]; [24],40.8% and 5.09%
same,inhibition,"[5]; measured here: combination with cisplatin, at 0.5 µM, stronger effect = higher value",-30.1% and 27.1%
same,inhibition,"[5]; measured here: combination with cisplatin, at 5 µM, stronger effect = higher value",80.5% and 81.8%
same,inhibition,"[6]; BGB combo, at 5 µM",53.8% and 40.9%
same,inhibition,[6]; at 0.5 µM,23.8% (inactive) and 15.6% (inactive)
same,inhibition,"[6]; cisplatin combo, at 5 µM",52.4% and 49.4%
same,inhibition,"[6]; measured here: with BGB IC20 combination, at 0.5 µM",24.6% and 6.38%
same,inhibition,"[6]; measured here: with cisplatin IC20 combination, at 0.5 µM",17.1% and 28%
same,inhibition,"[6]; single agent, at 5 µM",52.1% and 51.6%
same,inhibition,"[7]; BGB IC20 combo, at 0.005 µM",-10.6% and 8.62%
same,inhibition,"[7]; BGB IC40 combo, at 0.005 µM",-48.5% and 3.88%
same,inhibition,"[7]; BGB IC40 combo, at 0.05 µM",19.3% and 30.6%
same,inhibition,[7]; at 0.5 µM,-22.3% (inactive) and 1.78% (inactive)
same,inhibition,"[7]; cisplatin combo, at 0.05 µM",16.1% and 28.6%
same,inhibition,"[7]; cisplatin combo, at 0.5 µM",-41.9% and 10.4%
same,inhibition,"[7]; cisplatin combo, at 5 µM",-6.73% and -20.8%
same,inhibition,"[7]; measured here: 5 uM single agent, at 5 µM",-6.18% and 2.93%
same,inhibition,[8]; at 0.5 µM,-0.52% (inactive) and 4.37% (inactive)
same,inhibition,[8]; [24],-26.5% and -6.78%
same,inhibition,[8]; [25],3.43% and 2.01%
same,inhibition,[8]; [26],21.2% and 8.3%
same,inhibition,[9]; at 0.5 µM,19.9% (inactive) and 9.96% (inactive)
same,inhibition,"[9]; measured here: with BGB IC20, at 0.5 µM",8.29% and 2.56%
same,inhibition,"[9]; measured here: with BGB IC20, at 5 µM",37.9% and 32.7%
same,inhibition,"[9]; measured here: with cisplatin IC20, at 0.5 µM",24.2% and 15.2%
same,inhibition,"[9]; measured here: with cisplatin IC20, at 5 µM",61.3% and 51.1%
same,inhibition,"[9]; single agent, at 5 µM",64% and 41.2%
same,inhibition,[10]; at 0.5 µM,-11.3% (inactive) and -33.3% (inactive)
same,inhibition,"[10]; measured here: combination with BGB at IC20, at 0.5 µM",5.14% and -65%
same,inhibition,"[10]; measured here: combination with cisplatin at IC20, at 0.5 µM",14.3% and -15.5%
same,inhibition,[11]; at 0.5 µM,14.8% (inactive) and 3.61% (inactive)
same,inhibition,"[11]; measured here: combo with BGB at IC20, at 0.5 µM",8.17% and 6.08%
same,inhibition,"[11]; measured here: combo with cisplatin at IC20, at 0.5 µM",19.9% and -1.69%
same,inhibition,[12]; at 0.5 µM,11.9% (inactive) and 3.45% (inactive)
same,inhibition,"[12]; measured here: inhibition with BGB combination, at 0.05 µM",1.66% and 3.63%
same,inhibition,"[12]; measured here: inhibition with cisplatin combination, at 0.05 µM",-1.43% and -3.86%
same,inhibition,[13]; at 0.5 µM,-2.85% (inactive) and 5.34% (inactive)
same,inhibition,[13]; [25],10.6% and 13.6%
same,inhibition,[13]; [26],66.3% and 45%
same,inhibition,[14]; at 0.5 µM,2.63% (inactive) and 5.38% (inactive)
same,inhibition,"[14]; measured here: BGB combination, at 0.5 µM",-2.67% and 11.6%
same,inhibition,"[14]; measured here: BGB combination, at 5 µM",10.7% and 17.3%
same,inhibition,"[14]; measured here: cisplatin combination, at 0.5 µM",0.872% and -0.512%
same,inhibition,"[14]; measured here: cisplatin combination, at 5 µM",26% and 22.1%
same,inhibition,"[15]; BGB combination, concentration series, at 5 µM",53.9% and 55%
same,inhibition,[15]; at 0.5 µM,11.3% (inactive) and 5.83% (inactive)
same,inhibition,"[15]; cisplatin combination, concentration series, at 5 µM",64.1% and 65%
same,inhibition,[16],12.4% (inactive) and -2.38% (inactive)
same,inhibition,[16]; measured here: combo with BGB IC20,32.5% and 11.7%
same,inhibition,[16]; measured here: combo with cisplatin IC20,10.7% and -23.3%
same,inhibition,[17],4.6% (inactive) and 18.3% (inactive)
